Measurements taken from PubChem BioAssay (Tox21).
“And” between values parts separate entries of the source, which are not always exact repeats. Equal values may be shown once. Records with an inconclusive call do not appear. Entries that show only a call come without a potency. The source holds several records for some structures; these can differ, active in one and inactive in another. The source made the active and inactive calls. Unless noted, calls come from the whole dose curve; as a rule, active = well fitted curve in the direction sought with a large enough effect in the repeat runs; inconclusive = weak or mixed curves; inactive = no such curve, though single readings can be large; an effect the other way counts as inactive or inconclusive.

What was measured:
[1] = qHTS assay to identify small molecule antagonists of the estrogen receptor alpha (ER-alpha) signaling pathway using the BG1 cell line in the presence of 0.1 nM 17-beta-estradiol - cell viability counter screen (AID 1259241); note: nearly all actives have a fitted effect of over 40% in size; note: potency is the fitted concentration of half-maximal effect
Method in brief: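 Cytotoxicity counter-screen: live-cell protease activity measured by fluorescence (30 min reagent step) in the same wells. Cells were VM7Luc4E2 with endogenous ER-alpha and ERE-driven luciferase, treated 22 hr at 37C alongside 0.1 nM 17beta-estradiol final.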

[2] = qHTS assay to identify small molecule HDAC inhibitors - cell viability counter screen (AID 1259365); note: nearly all actives have a fitted effect of over 50% in size; note: potency is the fitted concentration of half-maximal effect
Method in brief: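 CellTiter-Glo luminescence (30 min, room temperature) reported viability after a 2 h compound exposure at 37 C. Cells: wild-type HCT-116, 1,500 per well, seeded the night before.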

[3] = qHTS assay to identify small molecule agonists of the sonic hedgehog signaling (Shh) pathway - cell viability counter screen (AID 1259366); note: nearly all actives have a fitted effect of over 50% in size; note: potency is the fitted concentration of half-maximal effect
Method in brief: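 Cytotoxicity counter screen: CellTiter-Fluor reagent added after 23 h compound exposure, then 1 h at 37C and fluorescence read. Cells were 3T3 Gli1-Luc, seeded 2,000 per well and dosed 4 h post-plating.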

[4] = qHTS assay to identify small molecule antagonists of the sonic hedgehog signaling (Shh) pathway - cell viability counter screen (AID 1259367); note: nearly all actives have a fitted effect of over 55% in size; note: potency is the fitted concentration of half-maximal effect
Method in brief: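 CellTiter-Fluor signal in conditioned medium-stimulated 3T3 Gli1-Luc cells, 23 hr compound exposure, 37C.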

[5] = qHTS assay to identify small molecule agonists of the sonic hedgehog signaling (Shh) pathway (AID 1259368; calls by dose curve;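 note: NIH/3T3-derived 3T3Gli1-Luc cells carrying a stable Gli1-driven firefly luciferase reporter; series mostly up to about 92 µM; nearly all actives have a fitted effect of over 15% in size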)
Method in brief: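 Stable NIH/3T3 Gli1-Luc reporter clone; 24 hr cpd exposure after a 4 hr settling period; luminescence endpoint.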

[6] = qHTS assay to identify small molecule agonists of the androgen receptor (AR) signaling pathway in the presence of an antagonist - cell viability counter screen (AID 1259379); note: nearly all actives have a fitted effect of over 25% in size; note: potency is the fitted concentration of half-maximal effect
Method in brief: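 Counter screen for cell viability run in parallel with the AR agonist-mode luciferase assay. MDA-kb2 cells were co-treated with nilutamide (3.0uM final) and compounds, then incubated 16 hr at 37C, and CellTiter-Fluor fluorescence was measured.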

[7] = qHTS assay to identify small molecule agonists of the estrogen receptor beta (ER-beta) signaling pathway - cell viability counter screen (AID 1259380); note: potency is the fitted concentration of half-maximal effect; nearly all actives have a fitted effect of over 30% in size
Method in brief: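 In this qHTS counter screen, HEK293T cells carrying an ER-beta/UAS beta-lactamase reporter, grown in 2% charcoal-stripped FBS, received compound for 16 hr; ATP-based CellTiter-Glo luminescence was then read after 30 min at room temperature.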

[8] = target: Estrogen receptor (Homo sapiens) (UniProt P03372); assay: qHTS assay to identify small molecule agonists of the estrogen receptor alpha (ER-alpha) signaling pathway in the presence of an antagonist (AID 1259383; calls by dose curve; note: top concentration of the series differs between compounds; nearly all actives have a fitted effect of over 15% in size)
Sequence of Estrogen receptor (Homo sapiens) (P03372 whole entry, looked up): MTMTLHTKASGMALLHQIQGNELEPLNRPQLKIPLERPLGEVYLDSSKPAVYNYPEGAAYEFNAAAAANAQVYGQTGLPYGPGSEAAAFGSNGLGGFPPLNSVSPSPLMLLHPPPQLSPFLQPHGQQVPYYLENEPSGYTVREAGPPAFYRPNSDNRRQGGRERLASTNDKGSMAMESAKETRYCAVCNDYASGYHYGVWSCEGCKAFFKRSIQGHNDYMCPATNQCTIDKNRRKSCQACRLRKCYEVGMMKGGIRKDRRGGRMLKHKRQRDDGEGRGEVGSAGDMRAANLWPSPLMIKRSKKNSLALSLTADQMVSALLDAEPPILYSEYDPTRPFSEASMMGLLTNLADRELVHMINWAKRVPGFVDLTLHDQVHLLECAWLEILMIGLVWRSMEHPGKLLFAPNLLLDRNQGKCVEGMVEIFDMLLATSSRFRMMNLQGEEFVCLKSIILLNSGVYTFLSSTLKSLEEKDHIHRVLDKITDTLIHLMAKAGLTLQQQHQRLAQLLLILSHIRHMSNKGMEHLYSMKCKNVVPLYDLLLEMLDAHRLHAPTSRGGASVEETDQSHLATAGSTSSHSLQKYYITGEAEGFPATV
Method in brief: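 ER-alpha agonism measured under antagonist challenge: 10.0nM ICI-182,780 (final) plus compound, 15 concentrations, 22hr, VM7Luc4E2 ERE-luciferase cells. Read by luminescence.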

[9] = qHTS assay to identify small molecule agonists or antagonists of the thyroid stimulating hormone receptor (TSHR) signaling pathway - wild type cell line counter screen (AID 1259384; calls by dose curve)
Method in brief: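 Counter screen in untransfected Hek293: compounds (15-point titration, triplicate) plus phosphodiesterase inhibitor Ro20-1724 added after 18 h plating; 30 min RT. Intracellular cAMP via competitive d2/cryptate immunoassay, 1 h incubation.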

[10] = target: Thyrotropin receptor (Homo sapiens) (UniProt P16473); assay: qHTS assay to identify small molecule antagonists of the thyroid stimulating hormone receptor (TSHR) signaling pathway (AID 1259385; calls by dose curve; note: nearly all actives have a fitted effect of over 20% in size; note: potency is the fitted concentration of half-maximal effect)
Sequence of Thyrotropin receptor (Homo sapiens) (P16473 whole entry, looked up): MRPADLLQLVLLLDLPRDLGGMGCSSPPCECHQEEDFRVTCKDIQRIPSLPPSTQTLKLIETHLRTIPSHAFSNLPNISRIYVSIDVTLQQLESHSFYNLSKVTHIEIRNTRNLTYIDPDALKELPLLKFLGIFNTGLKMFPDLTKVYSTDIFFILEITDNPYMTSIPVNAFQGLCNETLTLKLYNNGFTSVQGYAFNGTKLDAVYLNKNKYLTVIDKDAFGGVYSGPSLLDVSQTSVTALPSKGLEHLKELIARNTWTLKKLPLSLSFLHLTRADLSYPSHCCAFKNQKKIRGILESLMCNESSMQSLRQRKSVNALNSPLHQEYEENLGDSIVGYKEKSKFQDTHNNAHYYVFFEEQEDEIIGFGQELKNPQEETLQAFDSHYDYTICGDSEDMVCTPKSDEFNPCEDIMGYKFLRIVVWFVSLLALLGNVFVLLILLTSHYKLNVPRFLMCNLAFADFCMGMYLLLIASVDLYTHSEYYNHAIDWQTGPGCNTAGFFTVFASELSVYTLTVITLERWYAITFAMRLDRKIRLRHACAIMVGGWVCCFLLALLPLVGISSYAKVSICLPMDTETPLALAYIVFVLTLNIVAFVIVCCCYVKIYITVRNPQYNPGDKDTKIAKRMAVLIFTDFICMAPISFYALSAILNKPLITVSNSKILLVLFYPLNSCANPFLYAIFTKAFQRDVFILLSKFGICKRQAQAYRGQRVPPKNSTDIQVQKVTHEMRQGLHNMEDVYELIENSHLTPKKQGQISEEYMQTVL
Method in brief: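 Antagonist mode: compound-treated TSHR-expressing HEK293 cells were stimulated with 1.5 ng/mL TSH (final) in presence of Ro20-1724 for 30 min at RT. HTRF cAMP detection after 1 h; each compound tested at 15 concentrations, triplicate.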

[11] = qHTS assay to identify small molecule phospholipidosis (PLD) inducers (AID 1259344; active = well fitted curve in the direction sought with a large enough effect; an effect the other way counts as inactive or inconclusive)
Method in brief: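 Accumulated phospholipid, stained red by LipidTOX during 24 h compound treatment of HepG2 cells at 37 C, is quantified from images as pit number and intensity, normalised per cell using Hoechst-stained nuclei.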

[12] = qHTS assay to identify small molecule HDAC inhibitors (AID 1259364); note: potency is the fitted concentration of half-maximal effect;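 note: wild-type HCT-116 cells with endogenous class I/II HDAC activity; nearly all actives have a fitted effect of over 45% in size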
Method in brief: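 After a 2 hr compound incubation (37C, 5% CO2), HCT-116 cells seeded at 1,500/well the day before received HDAC-Glo reagent; signal read as luminescence after 30 min at room temperature.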

[13] = target: Estrogen receptor beta (Homo sapiens) (UniProt Q92731); assay: qHTS assay to identify small molecule agonists of the estrogen receptor beta (ER-beta) signaling pathway (AID 1259377; active = well fitted activation curve with a large enough effect in the signal ratio in the repeat runs, not every such curve was filed as active; the % refers to the signal ratio)
Sequence of Estrogen receptor beta (Homo sapiens) (Q92731 whole entry, looked up): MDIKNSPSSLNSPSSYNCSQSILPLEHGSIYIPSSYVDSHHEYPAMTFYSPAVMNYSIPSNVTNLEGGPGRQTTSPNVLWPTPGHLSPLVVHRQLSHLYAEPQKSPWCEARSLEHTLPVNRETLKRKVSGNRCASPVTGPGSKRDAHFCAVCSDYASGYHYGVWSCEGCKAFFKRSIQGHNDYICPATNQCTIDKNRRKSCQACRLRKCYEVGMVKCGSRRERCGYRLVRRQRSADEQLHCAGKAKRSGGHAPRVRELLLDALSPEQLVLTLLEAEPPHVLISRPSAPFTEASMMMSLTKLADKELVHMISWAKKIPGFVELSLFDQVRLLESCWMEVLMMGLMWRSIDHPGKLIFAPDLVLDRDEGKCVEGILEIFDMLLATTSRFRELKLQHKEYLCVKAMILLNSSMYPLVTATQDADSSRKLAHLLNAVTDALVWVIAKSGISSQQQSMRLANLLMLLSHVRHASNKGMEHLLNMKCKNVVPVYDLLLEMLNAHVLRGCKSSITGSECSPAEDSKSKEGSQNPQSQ
Method in brief: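 Ratiometric beta-lactamase FRET read-out came after 2 h substrate loading at room temperature. It followed 16 h compound treatment at 37C of GripTite HEK293T cells carrying a UAS-bla reporter, plated in 2% charcoal-stripped FBS medium.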

[14] = qHTS assay to identify small molecule antagonists of the sonic hedgehog signaling (Shh) pathway (AID 1259369; calls by dose curve; note: nearly all actives have a fitted effect of over 45% in size; note: potency is the fitted concentration of half-maximal effect)
Method in brief: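 Gli1 transcriptional reporter (firefly Luc) in NIH/3T3 background, conditioned-medium activated. 24hr exposure, luminescence endpoint.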

[15] = target: Estrogen receptor (Homo sapiens) (UniProt P03372); assay: qHTS assay to identify small molecule antagonists of the estrogen receptor alpha (ER-alpha) signaling pathway using the BG1 cell line in the presence of 0.1 nM 17-beta-estradiol (AID 1259244); note: potency is the fitted concentration of half-maximal effect; nearly all actives have a fitted effect of over 50% in size
Method in brief: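 Seeding of stripped-serum-adapted VM7Luc4E2 cells, 24 h attachment, compound transfer, then 0.1 nM final 17beta-estradiol; after 22 h incubation, ONE-Glo reagent and luminescence reading.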

[16] = qHTS assay to identify small molecule antagonists of the androgen receptor (AR) signaling pathway using the MDA cell line in the presence of 0.5 nM R1881 - cell viability counter screen (AID 1259242); note: nearly all actives have a fitted effect of over 45% in size; note: potency is the fitted concentration of half-maximal effect
Method in brief: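 Human breast carcinoma MDA-kb2 cells, cultured without CO2, receive compounds alongside 0.5 nM (final) R1881 agonist. After 16 hr at 37C, viability is taken as live-cell protease signal.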

[17] = qHTS assay to identify small molecule antagonists of the estrogen receptor beta (ER-beta) signaling pathway - cell viability counter screen (AID 1259382); note: nearly all actives have a fitted effect of over 55% in size; note: potency is the fitted concentration of half-maximal effect
Method in brief: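 HEK293T ER-beta-UAS-bla, 2% charcoal-stripped FBS; compounds + 1nM E2 16 hr 37C; CellTiter-Glo luminescence, 30 min RT.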

[18] = target: Estrogen receptor beta (Homo sapiens) (UniProt Q92731); assay: qHTS assay to identify small molecule antagonists of the estrogen receptor beta (ER-beta) signaling pathway (AID 1259378; active = well fitted inhibition curve with a large enough effect in the signal ratio in the repeat runs, not every such curve was filed as active; the % refers to the signal ratio)
Method in brief: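 Antagonist mode: compounds added to beta-lactamase reporter HEK293T ER-beta-UAS cells stimulated with E2 (1nM final), 16 hr at 37C. LiveBLAzer B/G FRET substrate, 2 hours room temperature, fluorescence read-out.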

[19] = target: Androgen receptor (Homo sapiens) (UniProt P10275); assay: qHTS assay to identify small molecule agonists of the androgen receptor (AR) signaling pathway in the presence of an antagonist (AID 1259381; calls by dose curve; note: nearly all actives have a fitted effect of over 15% in size)
Sequence of Androgen receptor (Homo sapiens) (P10275 whole entry, looked up): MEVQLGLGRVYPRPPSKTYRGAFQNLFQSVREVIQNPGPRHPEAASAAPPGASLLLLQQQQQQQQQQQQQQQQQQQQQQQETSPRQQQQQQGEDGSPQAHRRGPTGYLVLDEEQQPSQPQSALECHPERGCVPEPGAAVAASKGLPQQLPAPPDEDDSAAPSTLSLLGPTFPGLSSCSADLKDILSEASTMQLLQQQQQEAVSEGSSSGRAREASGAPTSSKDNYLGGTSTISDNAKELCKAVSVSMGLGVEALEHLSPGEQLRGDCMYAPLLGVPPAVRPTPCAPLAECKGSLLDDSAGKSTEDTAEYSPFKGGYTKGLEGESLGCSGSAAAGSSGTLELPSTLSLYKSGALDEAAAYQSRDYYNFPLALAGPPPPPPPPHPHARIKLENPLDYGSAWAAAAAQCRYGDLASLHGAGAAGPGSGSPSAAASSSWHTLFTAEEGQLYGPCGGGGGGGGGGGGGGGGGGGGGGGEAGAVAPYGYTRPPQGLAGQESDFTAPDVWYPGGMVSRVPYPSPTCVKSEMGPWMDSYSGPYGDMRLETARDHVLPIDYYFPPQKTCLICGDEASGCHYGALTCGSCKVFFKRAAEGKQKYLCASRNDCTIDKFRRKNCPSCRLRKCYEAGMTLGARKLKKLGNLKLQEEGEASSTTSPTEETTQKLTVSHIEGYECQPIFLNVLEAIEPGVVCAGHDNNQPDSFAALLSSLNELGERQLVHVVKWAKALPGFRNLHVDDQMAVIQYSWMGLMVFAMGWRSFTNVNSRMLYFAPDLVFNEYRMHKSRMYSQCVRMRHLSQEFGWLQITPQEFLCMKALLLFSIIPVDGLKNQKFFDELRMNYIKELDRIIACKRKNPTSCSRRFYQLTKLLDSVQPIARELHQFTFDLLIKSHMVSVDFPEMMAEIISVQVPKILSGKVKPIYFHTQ
Method in brief: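 AR antagonist background: nilutamide 3.0uM final. Cell line: MDA-kb2, MMTV-driven luciferase, responsive to both AR and GR. Exposure 16hr, 37C, no CO2; ONE-Glo luminescence.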

[20] = target: Androgen receptor (Homo sapiens) (UniProt P10275); assay: qHTS assay to identify small molecule antagonists of the androgen receptor (AR) signaling pathway using the MDA cell line in the presence of 0.5 nM R1881 (AID 1259243); note: potency is the fitted concentration of half-maximal effect; nearly all actives have a fitted effect of over 50% in size
Method in brief: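 Cells: MDA-kb2 (MMTV-luc). Stimulus: 0.5 nM R1881. Time: 16 hr, 37C, no CO2. Detection: ONE-Glo luminescence after 30 min at RT.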

| Structure (SMILES) | Potency [1] | Potency [2] | Potency [3] | Potency [4] | Potency [5] | Potency [6] | Potency [7] | Potency [8] | outcome [9] | Potency [10] | Potency [11] | Potency [12] | Potency [13] | Potency [14] | Potency [15] | Potency [16] | Potency [17] | Potency [18] | Potency [19] | Potency [20] |
| --- | --- | --- | --- | --- | --- | --- | --- | --- | --- | --- | --- | --- | --- | --- | --- | --- | --- | --- | --- | --- |
| O=C1C=CC(=O)N1c1ccc(Cc2ccc(N3C(=O)C=CC3=O)cc2)cc1 | inactive | inactive | 7.7 µM (active) | 21.7 µM (active) | inactive | 48.6 µM (active) | 48.6 µM (active) | inactive | inactive | 48.6 µM (active) |  |  |  |  |  |  |  |  |  |  |
| C[C@@H]1C[C@H]2[C@@H]3CCC4=CC(=O)C=C[C@]4(C)[C@@]3(Cl)[C@@H](O)C[C@]2(C)[C@@]1(OC(=O)c1ccco1)C(=O)CCl | inactive | inactive |  |  | inactive |  |  |  |  | inactive | inactive | inactive | inactive |  |  |  |  |  |  |  |
| CCC(Cl)C(Cl)C(Cl)CC(Cl)C(Cl)C(C)Cl (configuration not stated) | inactive | inactive | inactive | inactive | inactive | inactive |  |  | inactive | inactive |  | inactive | inactive | inactive |  |  |  |  |  |  |
| O=c1[nH]sc2ccccc12 | 61.1 µM (active) | inactive | 13.7 µM (active) | 17.2 µM (active) | inactive |  | 19.3 µM (active) | inactive | inactive | 68.6 µM (active) |  |  | inactive | 0.969 µM (active) | 54.5 µM (active) |  |  |  |  |  |
| O=c1cc(-c2ccc(O)cc2)oc2cc(O)cc(O)c12 |  | inactive | 61.9 µM (active) and 38.6 µM (active) | 48.6 µM (active) | inactive |  |  |  | inactive | inactive |  | 8.75 µM (active) and 17.2 µM (active) |  | inactive and 30.6 µM (active) |  | inactive | inactive |  |  |  |
| ON=C1CCCC1 |  | inactive | inactive | inactive | inactive | inactive | 35.6 µM (active) | inactive | inactive | inactive |  | inactive |  | inactive |  | inactive | inactive | inactive | inactive |  |
| CCCC(=O)OC[C@@H](OC(=O)CCC)[C@@H](OC(=O)CCC)[C@H](Cn1c2nc(=O)[nH]c(=O)c-2nc2cc(C)c(C)cc21)OC(=O)CCC |  | inactive |  |  | inactive | inactive | 16.8 µM (active) | inactive | inactive | inactive | inactive | inactive |  | 2.37 µM (active) | 26.6 µM (active) | inactive | inactive |  |  | 16.8 µM (active) |
| Oc1cc2ccccc2c2ccccc12 |  | 24.3 µM (active) | 4.33 µM (active) | 6.86 µM (active) | inactive | 13.7 µM (active) | 5.45 µM (active) | inactive |  |  |  |  |  | 4.86 µM (active) | 15.4 µM (active) | 19.3 µM (active) | 7.7 µM (active) |  | inactive | 10.9 µM (active) |
